# Assay results taken from the antibiotic and cytotoxicity screens of Wong et al. (2023).
# About 3,300 (8.5%) of roughly 39,000 compounds were called active. The entries come from a sample that favours actives as a whole.
# Test system: HepG2
# Test: cytotoxicity call (relative viability < 0.9)
# Conditions: 10 µM
row,Structure (SMILES),cytotoxicity call
1,COC(=O)C1=CC(CCCO)=C[C@@H](c2ccc(CN3CCCC3)cc2)N(Cc2sc3ccccc3c2Cl)C=C1C(=O)OC,inactive
2,O=C(Oc1cc(O)cc2c1C[C@@H](OC(=O)c1cc(O)c(O)c(O)c1)[C@@H](c1cc(O)c(O)c(O)c1)O2)c1cc(O)c(O)c(O)c1,inactive
3,CC(C)NCC(O)COc1ccc(CC(N)=O)cc1 (stereo not given),inactive
4,C[C@H](CO)N1C[C@H](C)[C@@H](CN(C)Cc2ccc3c(c2)OCO3)OCCCC[C@H](C)Oc2ccc(NC(=O)c3ccccc3)cc2C1=O,inactive
5,COc1ccc(C(=O)NCc2ccc(OCCN(C)C)cc2)cc1OC,inactive
6,C[C@@H]1CCCCO[C@H](CN(C)C(=O)Nc2ccc(C(F)(F)F)cc2)[C@H](C)CN([C@H](C)CO)C(=O)c2cc(NS(=O)(=O)c3cccs3)ccc2O1,inactive
7,COC(=O)c1ccc(O)c(O)c1,inactive
8,C[C@@H]1CCCCO[C@@H](CN(C)Cc2ccc3c(c2)OCO3)[C@H](C)CN([C@@H](C)CO)C(=O)c2cc(NC(=O)C3CCCCC3)ccc2O1,inactive
9,C[C@@H]1CCCCO[C@@H](CN(C)Cc2ccc3c(c2)OCO3)[C@@H](C)CN([C@@H](C)CO)C(=O)c2cc(NS(=O)(=O)c3ccc(F)cc3)ccc2O1,active
10,C[C@@H]1CCCCO[C@@H](CN(C)C(=O)Nc2ccc(C(F)(F)F)cc2)[C@H](C)CN([C@@H](C)CO)C(=O)c2cc(NC(=O)Cc3ccccc3)ccc2O1,inactive
11,COc1ccc(S(=O)(=O)N(C)C[C@H]2Oc3ccc(N(C)C)cc3CC(=O)N([C@H](C)CO)C[C@H]2C)cc1,inactive
12,C[C@@H]1CN([C@H](C)CO)C(=O)c2cc(NC(=O)Nc3ccc(C(F)(F)F)cc3)ccc2O[C@H]1CN(C)C(=O)Nc1ccc(F)cc1,inactive
13,CC[C@@]1(O)C(=O)OCc2c1cc1n(c2=O)Cc2c-1nc1cc(F)c(C)c3c1c2[C@@H](N)CC3,active
14,CS(=O)(=O)NCc1nnnn1-c1ccc(F)c(F)c1,inactive
15,CCCNc1nc(Nc2ccc(C#N)cc2)ncc1C#CCCCNC(=O)[C@H](C)N(C)C(=O)/C=C/CN(C)C,active
16,C[C@@H]1CN([C@H](C)CO)C(=O)c2cc(C#CC(C)(C)O)cnc2O[C@H]1CN(C)Cc1cccc(C(=O)O)c1,inactive
17,C[C@@H]1CCCCO[C@H](CN(C)C(=O)Nc2ccccc2)[C@H](C)CN([C@H](C)CO)C(=O)c2cc(NC(=O)NC3CCCCC3)ccc2O1,inactive
18,c1ccc(-c2nc(C34CC5CC(CC(C5)C3)C4)cs2)cc1,inactive
19,C[C@H](CO)N1C[C@H](C)[C@H](CN(C)C(=O)NC2CCCCC2)Oc2c(NC(=O)C3CCOCC3)cccc2C1=O,inactive
20,C[C@H]1CN([C@@H](C)CO)C(=O)c2cc(C#CC3CCCCC3)cnc2O[C@H]1CN(C)C(=O)Cc1ccccn1,inactive
21,Cn1nc(O)c(=O)[nH]c1=S,inactive
22,C[C@@H]1CN([C@@H](C)CO)C(=O)Cc2cc(NC(=O)Cc3ccccc3)ccc2O[C@@H]1CN(C)S(=O)(=O)c1cccs1,active
23,Cc1cc(O)c(C(=O)/C=C/N(C)C)c(=O)o1,inactive
24,CC(C)N1C[C@H](C)[C@@H](CN(C)Cc2cccc(Cl)c2)Oc2c(NC(=O)c3ccncc3)cccc2C1=O,inactive
25,C[C@H](CO)N1C[C@H](C)[C@H](CN(C)CC2CCCCC2)OCCCC[C@H](C)Oc2ccc(NC(=O)Nc3ccc4c(c3)OCO4)cc2C1=O,active
